# Experimental data from PubChem BioAssay (EPA / NIEHS).
# Active and inactive are the calls of the source. The calls were made as follows: active = hit-call score of the fitted dose curve at least 0.9, where 1 is the maximum; inactive = score below 0.9.
# Assay: ATG_M_32_CIS: Attagene CIS-FACTORIAL HepG2 Assay for M32 Transcription Factor (Internal Marker) (AID 2282949);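 also: background control marker of the multiplexed CIS panel rather than a real target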
# Conditions: HepG2 Attagene cis-factorial M32 reporter, mRNA; actives raise or lower the signal
# Description: ATG_CIS is a cell-based, multiplexed-readout assay that uses HepG2, a human liver cell line, with measurements taken at 24 hours after chemical dosing in a 24-well plate.ATG_M_32_CIS is one of 52 assay component(s) measured or calculated from the ATG_CIS assay. It is designed to make measurements of mRNA induction, a form of inducible reporter, as detected with fluorescence intensity signals by Reverse transcription polymerase chain reaction (RT-PCR) and Capillary electrophoresis technology.Data from the assay component ATG_M_32_CIS was analyzed into 1 assay endpoint. This assay endpoint, ATG_M_32_CIS, was analyzed with bidirectional fitting relative to DMSO as the negative control and baseline of activity. Using a type of inducible reporter, measures of mRNA for gain or loss-of-signal activity can be used to understand the background control at the transcription factor-level as they relate to the gene . Furthermore, this assay endpoint can be referred to as a secondary readout, because this assay has produced multiple assay endpoints where this one serves a background control function. To generalize the intended target to other relatable targets, this assay endpoint is annotated to the background measurement intended target family, where the subfamily is internal marker.
# Human liver HepG2 cells are transiently transfected with multiple reporter transcription units (MRTUs) in 6-well plates using FuGene 6 reagent (Roche; 3 ml FuGene/1 mg DNA). The MRTU constructs are regulated by a cis-regulating element (promoter). […] A major difference between the CIS and TRANS system is that in CIS activities of endogenous TFs are measured, whereas the TRANS assay evaluates changes in activities of exogenous, chimeric NR-Gal4 proteins. […] At the end of 24 hour incubation, total RNA was isolated using TriZol reagent (Invitrogen). The isolated RNA is then reverse-transcribed using oligo(dT) primer and Mo-MLV reverse transcriptase (Invitrogen) with DNAse I (Ambion) treatment for 30 min. The one-tenth of the produced cDNA was amplified by PCR using Taq DNA polymerase (Invitrogen) and two reporter sequence-specific primers. The PCR products were fluorescently labeled by primer extension with 6-arboxyfluorescein (6-FAM) 5'-labeled reporter sequence-specific primer (2 min at 95 C, 20 s at 68 C and 10 min at 72 C) and these products were digested with 5U of HpaI (New England Biolabs) for 2h at 37 C. The fragments were purified using Qiaquick PCR columns (Qiagen), analyzed on an ABI 3130xL genetic analyzer (Applied Biosystems) with peak positions identified by using a set of X-rhodamine (ROX)-labeled MapMarker1000 molecular weight standards (BioVentures). The raw capillary electrophoresis data was processed using Attagraph software (Attagene).
row,SMILES,outcome
1,CCO/C=C1\N=C(c2ccccc2)OC1=O,inactive
2,COc1ccccc1[N+](=O)[O-],inactive
3,c1ccc(Oc2ccccc2)cc1,inactive
4,Cc1ccc(N)c(S(=O)(=O)O)c1,inactive
5,c1ccc(CCc2ccccc2)cc1,inactive
6,O=CN1CCOCC1,inactive
7,COc1cc(Cl)c(OC)cc1N,inactive
8,CC(C=O)Cc1ccc(C(C)(C)C)cc1 (stereo not given),inactive
9,CCCCC(CC)COC(=O)c1ccc(O)cc1 (stereo not given),inactive
10,O=C1OC(=O)c2c(Cl)c(Cl)c(Cl)c(Cl)c21,inactive
11,C=C(C)C(=O)OCC(CC)(COC(=O)C(=C)C)COC(=O)C(=C)C,inactive
12,OCC(O)c1ccccc1 (stereo not given),inactive
13,COC(C)(C)CCO,inactive
14,CC(C)CCCCCCc1ccc(OCCOCCO)cc1,inactive
15,CCCCCCCCCCCCN1CCCCCC1=O,inactive
16,CC/C=C\CC/C=C/CO,inactive
17,O=C(Nc1ccc2c(c1)Cc1ccccc1-2)C(F)(F)F,inactive
18,C=CCCCCCCCCCC,inactive
19,CCOCCOCCOCC,inactive
20,O=C(O)c1cc(C(=O)O)cc([N+](=O)[O-])c1,inactive

row,SMILES,outcome
1,CC(C)c1ccccc1O,inactive
2,OCCOCCN1CCN(C2=Nc3ccccc3Sc3ccccc32)CC1,inactive
3,CCCCCCCCSCCO,inactive
4,NC(=S)NNC(N)=S,inactive
5,C=CCOC(=O)CCCCCC,inactive
6,CC1(C)COCN1,inactive
7,CCCCCCCCCCCC(=O)OC[C@@H](O)[C@H]1OC[C@H](O)[C@H]1O,inactive
8,c1ccc2cc(Nc3ccc(Nc4ccc5ccccc5c4)cc3)ccc2c1,inactive
9,O=C(c1ccccc1)C(O)c1ccccc1 (stereo not given),inactive
10,Nc1ccc(N)c2c1C(=O)c1ccccc1C2=O,inactive
11,C=C1C[C@]23C[C@@]1(O)CC[C@H]2[C@@]12C=C[C@H](O)[C@@](C)(C(=O)O1)[C@H]2[C@@H]3C(=O)O,inactive
12,O=P(O)(O)O,inactive
13,[O-]n1ccccc1=S.[O-]n1ccccc1=S.[Zn+2],inactive
14,CCCCCCCCCCCC(=O)OCC(O)CO (stereo not given),inactive
15,CC(C)CCOC(=O)c1ccccc1,inactive
16,N#Cc1ccc(CC(=O)c2cccc(C(F)(F)F)c2)cc1,inactive
17,Cc1ccc2c(c1)C(=O)OC2=O,inactive
18,COCCOC(=O)c1ccccc1C(=O)OCCOC,inactive
19,C[C@H](CCC(=O)NCC(=O)O)[C@H]1CC[C@H]2[C@@H]3[C@H](O)C[C@@H]4C[C@H](O)CC[C@]4(C)[C@H]3C[C@H](O)[C@]12C,inactive
20,COC(=O)c1ccc(C)cc1C1=NC(C)(C(C)C)C(=O)N1 (stereo not given) (tested in a mixture with another compound),inactive
